In the library only some 27% were active in any assay of this set; here they are far more common.
sEH act = increases human soluble epoxide hydrolase activity; activation, % at 2 µM; actives 0.04% (n = 91,000); P34913; purified human sEH enzymatic activity, activator screen; in the data active = activation above about 37%
Target sequence (P34913 whole entry, looked up): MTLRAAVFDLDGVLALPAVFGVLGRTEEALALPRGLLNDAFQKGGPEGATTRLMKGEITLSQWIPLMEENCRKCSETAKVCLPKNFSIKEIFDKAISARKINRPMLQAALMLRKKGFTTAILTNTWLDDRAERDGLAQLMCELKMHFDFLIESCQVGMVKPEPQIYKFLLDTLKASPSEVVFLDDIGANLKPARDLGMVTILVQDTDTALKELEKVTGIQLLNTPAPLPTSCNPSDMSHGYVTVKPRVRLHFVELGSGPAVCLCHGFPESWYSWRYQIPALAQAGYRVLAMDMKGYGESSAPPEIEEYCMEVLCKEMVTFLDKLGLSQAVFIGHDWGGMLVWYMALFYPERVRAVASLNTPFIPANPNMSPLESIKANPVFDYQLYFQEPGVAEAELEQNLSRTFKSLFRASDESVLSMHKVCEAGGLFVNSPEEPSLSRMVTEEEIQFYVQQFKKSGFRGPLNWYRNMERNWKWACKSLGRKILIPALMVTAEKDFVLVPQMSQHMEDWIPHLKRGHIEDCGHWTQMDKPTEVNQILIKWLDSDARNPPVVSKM
CYP2C19 inhib = blocks human cytochrome P450 2C19 | inhibition, % at 5 µM | CYP2C19 Supersomes, luciferin-H EGE luminescence, 30 min | P33261 | actives 21% (n = 96,000) | AID 778;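 active = CYP2C19 inhibition above a set limit at 5 µM in the primary screen, cut at about 50% in these data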;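 note: plate controls were negative control wells for no effect and 2.5 mM tranylcypromine positive control for full effect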
CYP2C19 activ = cytochrome P450 2C19 (human) activation. recombinant CYP2C19, luciferin-H EGE luminescence; hits give high values; 0 = fully inhibited enzyme, 1 = untreated enzyme. activation factor at 5 µM. 96,000 tested, under 10 active. AID 1025;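 active = activation factor of at least 2 at 5 µM in the primary screen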;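 note: 0 = wells with 2.5 mM tranylcypromine and 1 = vehicle-only wells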
CYP2C9 inh = inhibitors of human CYP2C9; AID 777; inhibition, % at 5 µM; CYP2C9 Supersomes, luciferin-H conversion, luminescence; actives 20% (n = 96,000); P11712;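 active = blocking of liver enzyme CYP2C9 beyond about 50% at 5 µM, limit read from the data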
sEH inhibitor = soluble epoxide hydrolase (human) inhibition | P34913 | recombinant human sEH enzymatic activity assay | inhibition, % at 2 µM | actives 0.34% (n = 91,000) | AID 707; in the data active = inhibition above about 80%
CYP2C9 act = increases human cytochrome P450 2C9 activity; recombinant CYP2C9, luciferin-H conversion, luminescence; hits give high values; factor 1 = untreated enzyme, 0 = blocked; P11712; activation factor at 5 µM; AID 1024; actives 1.4% (n = 96,000);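 active = activation factor of 2 or more for CYP2C9 at a 5 µM dose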;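 note: 0 = sulfaphenazole-blocked wells and 1 = vehicle-only wells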
The depositor's hits bear a star; x = not tested or not shown.

SMILES | sEH act | CYP2C19 inhib | CYP2C19 activ | CYP2C9 inh | sEH inhibitor | CYP2C9 act
O=C(c1cc2ncc(Br)cn2n1)N1CCN(C(=O)c2ccco2)CC1 | 9 | 7 | 0.9 | 0 | -15 | 1
CCOC(=O)C1=C(C)NC(C)=C(C(=O)OCC)C1c1cc(N)ccc1OC(F)F | 11 | 49 | 0.5 | 57* | -8 | 0.4
Cc1ccc2c(c1Br)/C(=N/N1C(=O)c3ccccc3C1=O)C(=O)N2 | 16 | 30 | 0.7 | 51* | -15 | 0.5
CC(C)(C)c1cc2cccnc2n1Cc1cccc(Cl)c1 | 8 | 48 | 0.5 | 16 | -5 | 0.8
O=C(CCn1c(=O)sc2ccccc21)NCCC1=CCCCC1 | x | 88* | 0.1 | -75 | x | 1.7
Fc1cccc(Cl)c1CSc1nnnn1-c1ccc2c(c1)OCO2 | -8 | 92* | 0.1 | 38 | 8 | 0.6
CC(C)NC(=O)CSc1nc2ccccc2n1-c1ccccc1 | 4 | x | x | x | -5 | x
O=C1c2ccccc2C(=O)N1OCc1cccc(Cl)c1 | 7 | 76* | 0.2 | -5 | -3 | 1.1
COc1ccc(S(=O)(=O)Nc2cc(C)ccn2)cc1OC | 6 | 43 | 0.6 | -70 | -6 | 1.7
CCOc1ccc(Nc2nc(NCCN3CCOCC3)nc(OC)n2)cc1 | 9 | 0 | 1 | 7 | -9 | 0.9
CCCn1nc(-c2nnc(-c3ccc(C)c(C)c3)o2)c2ccccc2c1=O | -7 | -3 | 1 | 19 | 6 | 0.8
c1ccc(CN2CCN(c3nc(-c4ccccc4)nc4ccccc34)CC2)cc1 | -4 | 8 | 0.9 | 29 | 6 | 0.7
Cc1ccc(NC2c3ncccc3C(=O)N2C2CCCCC2)cc1C (stereo unspecified) | -6 | 44 | 0.6 | 17 | 9 | 0.8
CCOC(=O)c1ccc2ncc(C(=O)OCC)c(NCc3ccco3)c2c1 | 4 | 45 | 0.6 | 56* | -2 | 0.4
CCOC(=O)c1cc(-c2ccccc2)n(CC(=O)O)c1C | x | 5 | 0.9 | 72* | x | 0.3
CCN(CC)S(=O)(=O)c1ccc(NC(=O)C(OC)c2ccccc2)cc1 (stereo unspecified) | -37 | 7 | 0.9 | 55* | 36 | 0.4
O=C(NCc1ccco1)[C@@H]1CSC2c3ccccc3C(=O)N21 (stereo partly specified) | 7 | 57* | 0.4 | 40 | -7 | 0.6
O=C(C1CCC1)N1CCc2cc(S(=O)(=O)N3CCc4ccccc4C3)ccc21 | 0 | x | x | x | 4 | x
CCOC(=O)CCNCC1COc2ccccc2O1 (stereo unspecified) | 5 | 75* | 0.3 | 2 | -7 | 1
O=CNc1ccc(S(=O)(=O)NCc2ccccc2)cc1 | 39* | 90* | 0.1 | -78 | -43 | 1.8
CCN(CC)C(=O)C1CC(=O)OC12CCCCC2 (stereo unspecified) | 4 | x | x | x | -1 | x
COc1cc(C(=O)Nc2ccncc2)cc(OC)c1OC | 3 | 98* | 0 | 86* | -3 | 0.1
Cn1nc(C(F)(F)F)c(/C=N/OC(=O)c2ccccc2)c1SCc1ccccc1Cl | 6 | 41 | 0.6 | 38 | -5 | 0.6
COc1cc(COc2ccc3c(C)c(Cc4ccccc4)c(=O)oc3c2C)cc(OC)c1OC | 11 | 58* | 0.4 | 66* | -10 | 0.3
Brc1ccc(CSc2nnc(-c3ccccn3)n2Cc2ccco2)cc1 | 9 | 48 | 0.5 | 87* | -7 | 0.1
SMILES | sEH act | CYP2C19 inhib | CYP2C19 activ | CYP2C9 inh | sEH inhibitor | CYP2C9 act
COc1ccccc1N1CCN(C(=O)CSc2ccccc2)CC1 | 17 | 44 | 0.6 | 46 | -21 | 0.5
O=C(c1cc2sccc2n1Cc1ccccc1)N1CCN(c2nc3ccccc3s2)CC1 | -4 | 25 | 0.8 | 53* | 6 | 0.5
COc1ccc(CC(=O)N2CCc3ccccc32)cc1 | -5 | x | x | x | 9 | x
O=C(Cc1ccc(Cl)cc1)NCCCn1ccnc1 | 2 | 98* | 0 | 88* | 0 | 0.1
Cc1ccc(/C(O)=C2\C(=O)C(=O)N(CCCN(C)C)C2c2ccccn2)cc1 (stereo unspecified) | -7 | x | x | x | 6 | x
Cc1cc(C)nc(Sc2ncnc3sc4c(c23)CCC4)n1 | 16 | x | x | x | -12 | x
O=C1c2ccccc2C(=O)N1OCc1ccccc1 | -1 | 56* | 0.4 | -14 | 1 | 1.1
Brc1ccc(-c2nnc3n2-c2ccccc2CC3)cc1 | x | 86* | 0.1 | 63* | x | 0.4
NC(=O)/C=C\C(=O)Nc1cccc(C(F)(F)F)c1 | 10 | 11 | 0.9 | 3 | -8 | 1
CC1=CC(=C2C(=O)c3ccccc3C2=O)C=C(C)N1Cc1ccco1 | 24 | 51* | 0.5 | 68* | -24 | 0.3
CCN(Cc1ccccc1)C(=O)Cn1c(=O)n(CC(=O)NCc2ccco2)c(=O)c2sccc21 | -10 | 15 | 0.9 | 82* | 9 | 0.2
O=C(NCC(c1cccnc1)N1CCOCC1)c1cccc(Cl)c1 (stereo unspecified) | -18 | 7 | 0.9 | 15 | 17 | 0.8
CCNC(=O)Nn1c(-c2ccccc2)nc2ccccc2c1=O | -4 | -14 | 1.1 | -7 | 7 | 1.1
c1ccc(NC2=Nc3ccccc3CS2)cc1 | 1 | 31 | 0.7 | 15 | 0 | 0.8
COc1ccc2c(c1)CCc1c(C(=O)NCc3ccco3)noc1-2 | x | 62* | 0.4 | -41 | x | 1.4
Clc1ccc(-c2nn3c(-c4cccc(Cl)c4)nnc3s2)cc1 | x | 60* | 0.4 | 24 | x | 0.8
COc1ccc(C(=O)N2CCN(Cc3ccccc3C)CC2)cc1OC | -4 | 48 | 0.5 | -59 | 6 | 1.6
COc1ccc(OC)c(NC(=O)CSc2ncccc2C(=O)O)c1 | -1 | -14 | 1.1 | -12 | -1 | 1.1
O=C(Nc1cnn(Cc2ccc(Cl)cc2)c1)c1cnccn1 | 15 | 42 | 0.6 | 62* | -15 | 0.4
CCCN(CCC)CCSc1nc(O)c(C(C)C)c(=O)[nH]1 | x | -6 | 1.1 | 0 | x | 1
Clc1ccc(SCc2cn3cccnc3n2)cc1 | -4 | 17 | 0.8 | -5 | 3 | 1
CC(=O)Nc1cc(-c2nn(CC(=O)N3CCCCC3)c(=O)c3ccccc23)ccc1N1CCOCC1 | -3 | -3 | 1 | 12 | 5 | 0.9
CC(=O)c1ccc(OCC(O)CN2C(C)(C)CC(O)CC2(C)C)cc1 (stereo unspecified) | 19 | 12 | 0.9 | 38 | -23 | 0.6
O=C(Nc1cccc(N2CCCC2)c1)c1cccs1 | -7 | -2 | 1 | 12 | 6 | 0.9
CN(Cc1ccccc1)C(=O)C1CCCN(Cc2ccc(Cl)cc2)C1 (stereo unspecified) | -2 | 25 | 0.8 | 12 | 5 | 0.9
CN(C)c1nc(SCc2ccc(Cl)cc2)nc2c1CCCC2 | -2 | 69* | 0.3 | 86* | 4 | 0.1
